# Several values for one entry are separate records, joined by “and”; a condition that tells them apart may be missing. Identical values can stand only once. Results filed as inconclusive are left out. Activity calls are given as the source filed them. Unless noted, the rule behind the calls is not given here.
# Assays:
# [1] = qHTS Assay for Identifying Gametocytocidal Compounds (AID 743244; active = well fitted curve in the direction sought with a large enough effect; an effect the other way counts as inactive or inconclusive;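 note: % is set by controls: 0 for no effect and ±100 for the full control effect; actives lower the fluorescent signal which means gametocytes are killed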); details: P. falciparum 3D7 stage III-V gametocytes, alamarBlue, 72 h; max response: stronger effect = lower value
# In short: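 Stage III-V P. falciparum 3D7 gametocytes, 20,000 per well, were exposed to compounds for 72 h at 37C, 5% CO2. AlamarBlue was then added for 24 h and viability was read as fluorescence at Ex 525/Em 598 nm.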
# [2] = qHTS profiling for inhibitors of Plasmodium falciparum (3D7) proliferation (AID 743322);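 note: infected erythrocytes exposed to compound for 72 h before lysis; 100% = DMSO vehicle wells and 0% = 0.29 µM artemisinin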; details: P. falciparum 3D7 proliferation
# In short: (§1)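 Parasite DNA was quantified by SYBR Green I fluorescence (ex 485, em 535 nm) after overnight lysis in saponin/Triton buffer at room temperature. Cultures at 0.3% parasitemia and 2.5% hematocrit were first exposed to compound for 72 h at 37 C; signals were normalised to artemisinin (0.29 uM) and vehicle wells.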
# [3] = qHTS profiling for inhibitors of Plasmodium falciparum (DD2) proliferation (AID 743323); details: lower = more inhibition
# In short: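 Parasite proliferation measured via DNA-dye fluorescence, as uninfected erythrocytes lack DNA. Cultures at 0.3% parasitemia and 2.5% hematocrit incubated 72 h with compound; signal scaled between vehicle and 0.29 uM artemisinin wells.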
# [4] = qHTS profiling for inhibitors of Plasmodium falciparum (HB3) proliferation (AID 743324; active = well fitted curve in the direction sought with a large enough effect; an effect the other way counts as inactive or inconclusive;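 note: 100% = DMSO vehicle wells and 0% = artemisinin-treated control wells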); details: Plasmodium falciparum HB3 blood-stage proliferation
# In short: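 SYBR Green fluorescence (485 ex/535 em) of lysed cultures, incubated overnight at room temperature in the dark, quantifies parasite DNA. Infected erythrocytes at 0.3% parasitemia and 2.5% hematocrit were exposed 72 h; values normalized to DMSO and 0.29 uM artemisinin controls.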
# [5] = qHTS profiling of the MIPE4 collection as inhibitors of Plasmodium falciparum (3D7) proliferation (AID 743344);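 note: scaled between DMSO vehicle wells and 0.29 µM artemisinin as full inhibition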; details: P. falciparum 3D7 in erythrocytes, SYBR Green DNA fluorescence, 72 h; at 28.5 µM (top of the series) unless noted
# In short: as §1
# [6] = qHTS profiling of the MIPE4 collection as inhibitors of Plasmodium falciparum (DD2) proliferation (Rep 2) (AID 743346); details: P. falciparum Dd2 in erythrocytes, SYBR Green DNA, 72 h; at 28.5 µM (top of the series) unless noted
# In short: as §1
# [7] = qHTS profiling of the MIPE4 collection as inhibitors of Plasmodium falciparum (HB3) proliferation (AID 743347);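 note: plate controls were DMSO vehicle wells for no effect and artemisinin wells for full effect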; details: P. falciparum HB3 in erythrocytes, SYBR Green DNA, 72 h; at 28.5 µM (top of the series) unless noted
# In short: as §1
# [8] = High-throughput drug toxicity screening in the BPDCN cell line Gen2.2 (AID 1224824); details: Gen2.2 BPDCN cells; at 45.8 µM (top of the series) unless noted;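 note: cells exposed to compounds for 48 h before reading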
# In short: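 CellTiter-Glo luminescence after 48 h compound exposure of Gen2.2 cells; percent activity set with DMSO as 100% and bortezomib (9.2 uM final) as 0%. Cells seeded at 500 per well, RPMI + 10% FBS, 37 °C.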
# [9] = qHTS assay for small molecule agonists of the antioxidant response element (ARE) signaling pathway measured by Nrf2-dependant transcriptional activity (AID 720636; active = well fitted curve in the direction sought with a large enough effect in the repeat runs; an effect the other way counts as inactive or inconclusive;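 note: HepG2 cells with an ARE-driven luciferase reporter; % of control where 0% means no effect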)
# In short: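 We exposed ARE-luc HepG2 cells, seeded in assay medium with 1% dialyzed FBS and allowed 6 hr to adhere, to test compounds overnight (16 hr, 37 C) before measuring luciferase with ONE-Glo.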
# [10] = qHTS assay for small molecule agonists of the antioxidant response element (ARE) signaling pathway measured by Nrf2-dependant transcriptional activity - cell viability counter screen (AID 720653; active = well fitted curve in the direction sought with a large enough effect in the repeat runs; an effect the other way counts as inactive or inconclusive; note: % is set by controls: 0 for no effect and ±100 for the full control effect); details: ARE-bla HepG2 viability, CellTiter-Glo ATP luminescence, 16 h; max response: stronger effect = lower value
# In short: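 ARE-bla HepG2 cells treated with compounds for 16 h at 37C; this counter screen measures viability as intracellular ATP by CellTiter-Glo luminescence after 30 min at room temperature.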
# [11] = qHTS assay for cell viability of HEK293 cells (AID 743288; active = well fitted curve in the direction sought with a large enough effect; an effect the other way counts as inactive or inconclusive; note: nearly all actives have a fitted effect of over 50% in size; note: potency is the fitted concentration of half-maximal effect; for max response: % is set by controls: 0 for no effect and ±100 for the full control effect); details: ATP luminescence (CellTiter-Glo), 18 h; max response: stronger effect = lower value
# In short: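 ATP luminescence (CellTiter-Glo) reports metabolically competent cell number after parental HEK293 cells, 2,000/well, were treated with DMSO-dissolved compounds for 18 h at 37 C; reagent incubation 30 min, room temperature.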
# [12] = qHTS assay for cell viability of the p53RE-bla HCT-116 cell line (AID 743292; active = well fitted curve in the direction sought with a large enough effect; an effect the other way counts as inactive or inconclusive; note: % is set by controls: 0 for no effect and ±100 for the full control effect; nearly all actives have a fitted effect of over 55% in size)
# In short: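 In this qHTS counter-screen, metabolically competent p53RE-bla HCT-116 cells were counted via their ATP content. Compounds were applied for 16 h at 37 C and luciferase-coupled luminescence was measured.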
# [13] = qHTS for compounds that reverse cellular toxicity of Amyloid beta (A-beta) peptide in yeast: LOPAC Validation Assay (AID 720559; active = well fitted curve in the direction sought with a large enough effect; an effect the other way counts as inactive or inconclusive;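 note: plate controls were DMSO for no effect and equimolar ferric chloride plus clioquinol rescue for full effect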)
# In short: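 OD600 growth readout after 48 hr at 30 C; A-beta-toxic yeast plus pinned compounds in medium. Normalization: DMSO = negative, equimolar FeCl3 + clioquinol = positive.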
# [14] = qHTS profiling of the MIPE4 collection as inhibitors of Plasmodium falciparum (DD2) proliferation (AID 743345); details: P. falciparum Dd2 in erythrocytes, SYBR Green DNA, 72 h; at 28.5 µM (top of the series) unless noted
# In short: as §1
# [15] = qHTS for Activators of Parkin Expression: LOPAC Validation Assay (NLuc Reporter) (AID 720572; active = well fitted curve in the direction sought with a large enough effect; an effect the other way counts as inactive or inconclusive)
# In short: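 NLuc signal, read 10 min after reagent and following a prior FLuc read, is normalized to DMSO (0) and positive controls (100%). Cells: neuronal Parkin-promoter coincidence reporter line; compounds tested 7-point, 24 h, 37 C, 5% CO2.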
# [16] = qHTS for Activators of Parkin Expression: LOPAC Validation Assay (FLuc Reporter) (AID 720573; active = well fitted curve in the direction sought with a large enough effect; an effect the other way counts as inactive or inconclusive)
# In short: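 FLuc luminescence read-out from a neuronal line expressing a Parkin-promoter-driven coincidence reporter. Cells treated 24 h at 37 C, 5% CO2 with compounds at 7 concentrations; signal increase normalized to DMSO and positive control.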
# [17] = target: T1, Hexokinase-4 (Homo sapiens) + Glucokinase regulatory protein (Homo sapiens) (UniProt P35557+Q14397); assay: qHTS assay for inhibitors of recombinant human GCK-GKRP interaction: ADP-Glo assay (AID 743206; active = well fitted curve in the direction sought with a large enough effect; an effect the other way counts as inactive or inconclusive;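 note: plate controls were DMSO plus enzyme for no effect and no enzyme for full effect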)
# T1 sequence (P35557 whole entry, looked up): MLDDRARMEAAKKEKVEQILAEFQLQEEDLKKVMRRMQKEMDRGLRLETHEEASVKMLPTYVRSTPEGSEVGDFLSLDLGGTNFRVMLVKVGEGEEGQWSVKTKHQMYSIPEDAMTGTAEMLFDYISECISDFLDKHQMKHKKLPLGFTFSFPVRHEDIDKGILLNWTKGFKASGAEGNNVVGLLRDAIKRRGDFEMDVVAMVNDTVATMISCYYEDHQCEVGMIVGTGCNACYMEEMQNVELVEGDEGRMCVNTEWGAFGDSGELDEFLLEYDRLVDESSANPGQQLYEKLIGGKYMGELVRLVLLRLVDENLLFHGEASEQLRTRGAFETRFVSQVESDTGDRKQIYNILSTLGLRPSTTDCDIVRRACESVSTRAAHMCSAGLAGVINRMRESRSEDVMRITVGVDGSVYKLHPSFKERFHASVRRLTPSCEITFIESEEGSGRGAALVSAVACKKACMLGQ
# T1 sequence (Q14397 whole entry, looked up): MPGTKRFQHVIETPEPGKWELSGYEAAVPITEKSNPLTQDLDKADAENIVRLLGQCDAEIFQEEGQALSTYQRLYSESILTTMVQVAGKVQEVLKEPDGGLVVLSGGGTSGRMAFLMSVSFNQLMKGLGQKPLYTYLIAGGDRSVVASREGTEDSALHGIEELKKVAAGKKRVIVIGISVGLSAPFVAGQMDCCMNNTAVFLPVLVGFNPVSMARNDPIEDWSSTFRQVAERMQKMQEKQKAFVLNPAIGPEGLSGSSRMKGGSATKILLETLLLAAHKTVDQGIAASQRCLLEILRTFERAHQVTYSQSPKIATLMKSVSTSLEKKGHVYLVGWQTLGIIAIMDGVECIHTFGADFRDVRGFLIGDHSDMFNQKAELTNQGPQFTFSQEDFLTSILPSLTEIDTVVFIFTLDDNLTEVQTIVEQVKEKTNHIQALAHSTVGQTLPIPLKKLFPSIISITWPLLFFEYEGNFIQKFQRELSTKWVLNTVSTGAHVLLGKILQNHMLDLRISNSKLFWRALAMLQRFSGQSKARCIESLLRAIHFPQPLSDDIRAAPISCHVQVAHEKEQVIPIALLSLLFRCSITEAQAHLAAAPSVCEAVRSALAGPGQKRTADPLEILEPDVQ
# In short: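 Pin-transferred compounds meet a 15 nM GST-GCK/15 nM FLAG-GKRP/2 uM S6P mix (dispense concentrations). ATP is then added to 0.4 mM final with 5 mM glucose, and the reaction runs 60 min at room temperature. ADP is quantified luminescently.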
# [18] = target: T1, Hexokinase-4 (Homo sapiens) + Glucokinase regulatory protein (Homo sapiens); assay: qHTS assay for inhibitors of recombinant human GCK-GKRP interaction: HTRF assay (AID 743207; active = well fitted curve in the direction sought with a large enough effect; an effect the other way counts as inactive or inconclusive;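 note: 0% = DMSO with GCK present and -100% = DMSO wells lacking GCK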)
# In short: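 HTRF read-out (ex 320 nm; 615/665 nm emission) after 60 min RT equilibration of 5 nM GST-GCK, 5 nM FLAG-GKRP, 2 uM S6P, compound and anti-FLAG/anti-GST detection antibodies; signal normalized between DMSO wells with and without GCK.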
# [19] = target: T1, Hexokinase-4 (Homo sapiens) + Glucokinase regulatory protein (Homo sapiens); assay: qHTS assay for inhibitors of recombinant human GCK-GKRP interaction: Diaphorase-coupled assay (AID 743205; active = well fitted curve in the direction sought with a large enough effect; an effect the other way counts as inactive or inconclusive)
# In short: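 Resorufin fluorescence (525/590 nm), read each minute over 30 min, reports GCK activity coupled via G6PDH and diaphorase. Reaction: 10 nM GST-GCK, 10 nM FLAG-GKRP, 5 mM glucose, 0.4 mM ATP, 0.15 mM NADP+, 0.1 mM resazurin.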
structure (smiles),measurement,setting,value
CC1(CN2CCC(n3c(=O)[nH]c4ccccc43)CC2)OCc2ccccc2-n2cccc21 (configuration not stated),max response,[1],-18.7% (inactive) and -2.64% (inactive)
same,remaining parasite growth % (stronger effect = lower value),[2]; at 28.7 µM (top of the series),21.2%
same,"activity, percent of control",[3]; at 28.7 µM (top of the series),17.6%
same,"remaining proliferation (% of control), lower = more inhibition",[4]; at 28.7 µM (top of the series),0.0183%
same,"parasite growth, % of DMSO control",[5],10.9%
same,"parasite growth, % of control (lower = inhibition)",[6],11%
same,"growth, % of control",[7],7.33%
same,"cell viability, % of control (lower = more cytotoxic)",[8],137%
Cc1ccc(-c2cc(C(F)(F)F)nn2-c2ccc(S(N)(=O)=O)cc2)cc1,outcome,[9],inactive
same,max response,[10],-0.182% (inactive)
same,max response,[1],2.3% (inactive) and -2.23% (inactive)
same,max response,[11],-4.48% (inactive)
same,Potency,[12],inactive
same,remaining parasite growth % (stronger effect = lower value),[2]; at 28.7 µM (top of the series),17.6%
same,remaining parasite growth % (stronger effect = lower value),[2]; at 57.5 µM (top of the series),11.7%
same,"activity, percent of control",[3]; at 28.7 µM (top of the series),45.8%
same,"activity, percent of control",[3]; at 57.5 µM (top of the series),21.2%
same,"remaining proliferation (% of control), lower = more inhibition",[4]; at 28.7 µM (top of the series),12.9%
same,"remaining proliferation (% of control), lower = more inhibition",[4]; at 57.5 µM (top of the series),16%
same,"parasite growth, % of DMSO control",[5],21.9%
same,"parasite growth, % of control (lower = inhibition)",[6],35%
same,"growth, % of control",[7],7.95%
same,"cell viability, % of control (lower = more cytotoxic)",[8],250%
OCCN(CCO)c1nc(N2CCCCC2)c2nc(N(CCO)CCO)nc(N3CCCCC3)c2n1,outcome,[13],inactive
same,max response,[1],7.4% (inactive)
same,"parasite growth, % of control (lower = inhibition)",[6],36.9%
same,"cell viability, % of control (lower = more cytotoxic)",[8],130%
CC1(C)O[C@H]2CC(=O)OC[C@]23[C@H]2CC[C@@]4(C)[C@H](c5ccoc5)OC(=O)[C@H]5O[C@]54[C@]2(C)C(=O)C[C@@H]13,max response,[1],0.83% (inactive)
same,"parasite growth, % of DMSO control",[5],86.6%
same,"parasite growth remaining, % of DMSO control (lower = more inhibition)",[14],122%
same,"parasite growth, % of control (lower = inhibition)",[6],82%
same,"growth, % of control",[7],107%
same,"cell viability, % of control (lower = more cytotoxic)",[8],131%
CN(C)C(=N)N=C(N)N,max response,[1],1.21% (inactive) and -1.21% (inactive)
same,remaining parasite growth % (stronger effect = lower value),[2]; at 28.7 µM (top of the series),104%
same,"activity, percent of control",[3]; at 28.7 µM (top of the series),125%
same,"remaining proliferation (% of control), lower = more inhibition",[4]; at 28.7 µM (top of the series),102%
same,"parasite growth, % of DMSO control",[5],97.5%
same,"parasite growth, % of control (lower = inhibition)",[6],85.6%
same,"growth, % of control",[7],110%
same,"cell viability, % of control (lower = more cytotoxic)",[8],165%
CC[C@@]1(O)C(=O)OCc2c1cc1n(c2=O)Cc2cc3c(CN(C)C)c(O)ccc3nc2-1,max response,[1],27.1% (inactive) and 13.5% (inactive)
same,remaining parasite growth % (stronger effect = lower value),[2]; at 28.7 µM (top of the series),11.5%
same,"activity, percent of control",[3]; at 28.7 µM (top of the series),12.8%
same,"parasite growth, % of DMSO control",[5],13.9%
same,"parasite growth, % of control (lower = inhibition)",[6],33.7%
same,"growth, % of control",[7],21.3%
same,"cell viability, % of control (lower = more cytotoxic)",[8],14.6%
CN1CCC(=C2c3ccccc3C=Cc3ccccc32)CC1,outcome,[13],inactive
same,outcome,[15],inactive
same,Potency,[16],inactive
same,Potency,[17],inactive
same,Potency,[18],inactive
same,"parasite growth, % of DMSO control",[5],15%
same,"parasite growth, % of control (lower = inhibition)",[6],35.3%
same,"growth, % of control",[7],12.5%
same,"cell viability, % of control (lower = more cytotoxic)",[8],106%
CN(C)CCCN1c2ccccc2CCc2ccc(Cl)cc21,outcome,[13],inactive
same,outcome,[15],inactive
same,Potency,[16],inactive
same,Potency,[17],inactive
same,Potency,[18],inactive
same,"parasite growth, % of DMSO control",[5],19.3%
same,"parasite growth remaining, % of DMSO control (lower = more inhibition)",[14],12%
same,"parasite growth, % of control (lower = inhibition)",[6],24.6%
same,"growth, % of control",[7],21.5%
same,"cell viability, % of control (lower = more cytotoxic)",[8],29.4%
CC(COc1ccccc1)N(CCCl)Cc1ccccc1 (configuration not stated),outcome,[9],inactive
same,Potency,[17],inactive
same,Potency,[18],inactive
same,Potency,[11],35.5 µM (active)
same,Potency,[12],inactive
same,"parasite growth, % of DMSO control",[5],90.3%
same,"parasite growth remaining, % of DMSO control (lower = more inhibition)",[14],26.2%
same,"parasite growth, % of control (lower = inhibition)",[6],27%
same,"cell viability, % of control (lower = more cytotoxic)",[8],82.3%
CN1C(C(=O)Nc2ccccn2)=C(O)c2ccccc2S1(=O)=O,outcome,[13],inactive
same,Potency,[16],inactive
same,Potency,[19],inactive
same,Potency,[17],inactive
same,Potency,[18],inactive
same,max response,[1],-1.29% (inactive) and 1.85% (inactive)
same,"parasite growth, % of DMSO control",[5],77.2%
same,"parasite growth remaining, % of DMSO control (lower = more inhibition)",[14],88.2%
same,"parasite growth, % of control (lower = inhibition)",[6],136%
same,"growth, % of control",[7],90.6%
same,"cell viability, % of control (lower = more cytotoxic)",[8],61.5%
Cc1cc(C(C)(C)C)c(O)c(C)c1CC1=NCCN1,outcome,[13],inactive
same,outcome,[15],inactive
same,Potency,[16],inactive
same,Potency,[17],inactive
same,Potency,[18],inactive
same,max response,[1],-1.21% (inactive) and 27.5% (inactive)
same,"parasite growth, % of DMSO control",[5],80.6%
same,"parasite growth, % of control (lower = inhibition)",[6],68.6%
same,"growth, % of control",[7],98.3%
same,"cell viability, % of control (lower = more cytotoxic)",[8],97.9%

# Source: PubChem BioAssay (NCATS)
